In the library only some 5.7% were active in any assay of this set; here they are far more common.
HEK293 tox – qHTS of GLP-1 Receptor Inverse Agonists: Cytotox Screen; HEK293 cAMP-luciferase reporter cells, luminescence, 24 h; Potency, µM (titrated, usually from 38.3 µM), usual class: inhibitors; 410,000 compounds, 0.13% hits;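 also: loss of luciferase light is scored as toxicity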
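Step one: seed cells (200 cells/uL, DMEM with 10% Nu serum, 1% pen-strep). Step two: 12-hour incubation at 37 deg C. Step three: pin 23 nL compound, incubate 24 hr. Step four: add luciferase reagent, read luminescence 12 min later.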
ClpP mod – qHTS Assay for Activators of ClpP; ATP-dependent Clp protease proteolytic subunit (Bacillus subtilis (strain 168)), P80244; purified B. subtilis ClpP, FRET peptide cleavage, 20 min; Potency, µM (titrated, usually from 57.5 µM); 340,000 compounds, 1.9% hits; AID 651965, 2013; active = well fitted falling curve with a large enough effect; inconclusive = small, poorly fitted or top-dose-only effect; inactive = no such curve, though single readings can be large or run the other way; also: the source files actives as falling curves though it sought activators and does not explain the sign; nearly all actives have a fitted effect of over 65% in size
Target sequence (P80244 whole entry, looked up): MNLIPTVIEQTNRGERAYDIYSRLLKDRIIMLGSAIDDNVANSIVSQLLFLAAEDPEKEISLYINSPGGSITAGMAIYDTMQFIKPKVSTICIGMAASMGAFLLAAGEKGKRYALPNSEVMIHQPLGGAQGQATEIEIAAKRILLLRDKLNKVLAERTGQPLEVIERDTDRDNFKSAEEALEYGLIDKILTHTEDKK
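FRET quenching reversal measured ClpP activation: 10 microg/mL B. subtilis ClpP at pH 8 with the FRET-FV decapeptide, read at 430 nm after 320 nm excitation. The 20-min minus 0-min signal was scaled between DMSO/no-enzyme wells and ADEP (5.8 microM final).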
GLP1R ag – qHTS of GLP-1 Receptor Agonists. HEK293 GLP-1R CRE-luciferase, luminescence, 4-6 h; cells express a hypersensitive GLP-1R form. Potency, µM (series often up to 45.6 µM), usual class: activators. 380,000 compounds, 0.007% hits. AID 624172, 2012
D3 antag – qHTS of D3 Dopamine Receptor Antagonist: qHTS; D(3) dopamine receptor (Homo sapiens), P35462; D3R cells, DiscoveRx beta-arrestin luminescence, antagonist mode; stronger effect = lower value; max response, negative = inhibition, %; 360,000 compounds, 2.5% hits; in the data active = max response below about -50%; inconclusive = no clear call, values can overlap the other calls
Target sequence (P35462 whole entry, looked up): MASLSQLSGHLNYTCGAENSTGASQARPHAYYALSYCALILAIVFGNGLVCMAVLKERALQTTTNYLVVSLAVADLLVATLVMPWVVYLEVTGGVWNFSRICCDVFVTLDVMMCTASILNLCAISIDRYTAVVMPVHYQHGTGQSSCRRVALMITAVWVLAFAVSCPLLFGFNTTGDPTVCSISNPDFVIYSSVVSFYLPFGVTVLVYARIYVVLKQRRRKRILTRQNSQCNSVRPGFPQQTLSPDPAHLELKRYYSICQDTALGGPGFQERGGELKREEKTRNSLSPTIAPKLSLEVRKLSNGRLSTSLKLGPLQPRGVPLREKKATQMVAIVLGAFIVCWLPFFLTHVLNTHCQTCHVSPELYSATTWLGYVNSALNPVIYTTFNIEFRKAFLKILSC
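Cells plated overnight at 1500 cells/well, then exposed to library compounds with dopamine controls for 90 minutes at 37 degrees C. DiscoveRx reagent added for 30–60 minutes at room temperature; luminescence read, quantitative HTS format.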
D3 ag – qHTS of D3 Dopamine Receptor Agonist: qHTS. D3R DiscoveRx beta-arrestin cells, luminescence, 90 min. 410,000 compounds, 0.58% hits. max activation, %. D(3) dopamine receptor (Homo sapiens), P35462; in the data active = max activation above about 30%
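Cells at 1500/well, incubated overnight, then treated with pinned compounds (dopamine as control) for 90 min at 37 degrees C. DiscoveRx reagent added for 30 - 60 minutes at room temperature; luminescence read.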
GLP1R inv ag – qHTS of GLP-1 Receptor Inverse Agonists (Inhibition Mode). Glucagon-like peptide 1 receptor (Homo sapiens), P43220. Potency, µM (doses to about 38.3 µM), usual class: inhibitors. HEK293 GLP-1R CRE-luciferase, luminescence, 24 h; GLP-1R form is constitutively active. 410,000 compounds, 1.6% hits; also: nearly all actives have a fitted effect of over 55% in size
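Inverse agonism was detected as reduced cAMP-driven luciferase luminescence after 24 h compound treatment. The cells were HEK293 clones expressing constitutively active human GLP-1R with the reporter. Reporter-only and GPR119 cell lines served as counterscreen controls.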
Hits are given with their value; i = inactive; ? = inconclusive; nt = not tested or not shown; ! = a repeat was not active. Unless noted, calls follow the shape of the dose curve; as a rule, active = well fitted curve in the direction sought with a large enough effect; inconclusive = small, poorly fitted or top-dose-only effect, or another doubt; inactive = no such curve, though single readings can be large; an effect the other way counts as inactive or inconclusive.

SMILES	HEK293 tox	ClpP mod	GLP1R ag	D3 antag	D3 ag	GLP1R inv ag
CC(O)CNCCCCOc1ccc(OCc2ccccc2)cc1 (centres undefined)	i	i	i	i	i	14µM
O=C(Nc1cccc(S(=O)(=O)N2CCCCCC2)c1)c1cncc(Br)c1	i	i	i	i	i	?
Cc1cc(C)n2nc(C(=O)NCc3ccccc3)cc2n1	i	25µM	i	i	i	i
CC1(c2ccccc2Cl)NC(=O)N(CC(=O)Nc2ccc3c(c2)OCO3)C1=O (centres undefined)	i	i	i	-71.4	i	i
CCCCOC(=O)c1ccc(NC(=O)COC(=O)C2CC2C)cc1 (centres undefined)	i	i	i	i	i	i
Cc1ccc(C)c(Cn2c(=O)n(CCCCC(=O)NCc3ccc4c(c3)OCO4)c(=O)c3ccccc32)c1	i	i	i	nt	i	i
CCC1SC2=NC(C)=C(C(=O)OCC(C)C)C(/C=C/c3ccccc3OC)N2C1=O (centres undefined)	i	i	i	i	i	7.9µM
COc1ccc(CCNC(=O)C(=O)NCC(c2ccco2)S(=O)(=O)c2ccc(F)cc2)cc1 (centres undefined)	i	i	nt	nt	i	i
COc1ccc(NC(=O)C2(C)Cc3c(-c4ccc5c(c4)OCO5)ccnc3O2)cn1 (centres undefined)	?	i	?	-53.3	i	?
CCOC(=O)N1CCN(C(=S)Nc2ccc3nc(N4CCN(CC)CC4)cc(C)c3c2)CC1	?	16µM	i	i	i	i
CCOC(=O)c1c(C)[nH]c(C)c1S(=O)(=O)NCC1CCN(Cc2ccc(C)cc2)CC1	i	i	i	-54	i	?
OCC1(Cc2ccc(Cl)cc2)CCN(Cc2ccc(Oc3ncccn3)cc2)CC1	i	nt	i	i	i	10µM
O=C(CN1C(=O)NC2(CCc3ccccc32)C1=O)Nc1cccc(Cl)c1 (centres undefined)	i	i	i	i	i	11.2µM
CCCCn1cc(S(=O)(=O)c2ccc(OC)cc2)c(=O)c2cc(F)c(N3CCCC3)cc21	i	i	nt	nt	i	i
COc1ccc(NC(=O)C2CCC(CNS(=O)(=O)c3ccc(Br)s3)CC2)cc1OC (centres undefined)	i	i	nt	nt	i	i
CCCc1cc(=O)oc2cc(C)cc(OCC(=O)O)c12	i	15.8µM	i	i	i	i
CN(c1ccccc1)S(=O)(=O)c1cccc(C(=O)NCC(c2cccs2)N2CCOCC2)c1 (centres undefined)	i	i	i	i	i	i
COc1ccc([N+](=O)[O-])c(O)c1C(C)=O	i	nt	i	i	i	i
O=C(NCCN1CCC(n2c(=O)[nH]c3ccccc32)CC1)c1ccc(F)c(C(F)(F)F)c1	i	i	i	-83.8	i	?
COc1ccc(C(=O)CSc2nc(C)cc(=O)[nH]2)cc1	i	i	i	i	i	i
Brc1ccc(NCc2cccc3ccccc23)nc1	i	i	i	i	i	i
C=C1CCN([C@@H](CC(C)C)C(=O)NCc2ccc(Cl)c(Cl)c2)S(=O)(=O)c2ccccc21	i	i	i	i	i	11µM
NNc1ccc(Cl)nn1	?	nt	i	i	i	10µM
C=C1N[C@]2(C(=O)COC(C)=O)[C@@H](C[C@H]3[C@@H]4CCC5=CC(=O)C=C[C@]5(C)[C@H]4[C@@H](O)C[C@@]32C)O1	nt	nt	i	nt	nt	nt
O=C(c1ccco1)N1CCN(Cc2ccc(Br)cc2)CC1	i	i	i	i	33	i
SMILES	HEK293 tox	ClpP mod	GLP1R ag	D3 antag	D3 ag	GLP1R inv ag
Cc1ccccc1OCC(O)CO (centres undefined)	nt	nt	i	nt	i	nt
O=C(Nc1ccc2oc(-c3cccnc3)nc2c1)c1ccccc1F	i	i	nt	nt	i	i
CCCCCCSc1nc(N)c2c3c(sc2n1)CCCC3C (centres undefined)	i	i	nt	nt	i	i
Cc1cc(-c2ccc(N=Nc3ccc4c(S(=O)(=O)O)cc(S(=O)(=O)O)c(N)c4c3O)c(C)c2)ccc1N=Nc1ccc2c(S(=O)(=O)O)cc(S(=O)(=O)O)c(N)c2c1O	nt	nt	i	nt	i	nt
COC(=O)c1ccccc1NC(=O)CN1CCC(n2nnc3cc(F)ccc32)CC1	i	i	i	i	i	i
CCN(c1ccccc1)S(=O)(=O)c1cccc(C(=O)NCC(c2ccco2)N2CCCCC2)c1 (centres undefined)	i	nt	i	?	i	?
c1ccc(Oc2cccc(CN3CCCCC3)c2)cc1	i	i	i	i	i	i
c1csc(-c2cnc3ccccc3n2)c1	i	6.31µM	i	i	i	i
CCOC(=O)CSc1nc2c(c(-c3ccc(C)o3)c1C#N)CCCC2	i	28µM	i	i	i	i
Cc1ccc(Cl)cc1NC(=O)Cn1c(=O)n(C(C)C)c(=O)c2oc3ccccc3c21	i	i	nt	nt	i	i
O=C(COc1ccccc1)NNC(=O)COc1ccc([N+](=O)[O-])cc1	i	nt	i	i	i	i
CNCc1ccccc1Sc1cc(O)ccc1O	?	i	i	-55	i	?
O=C(Cn1ncc2c1-c1ccccc1OC2)N1CCc2ccccc21	i	i	i	?	i	i
CCNc1nc(NC(C)C)nc(SCCOC(=O)c2ccccc2)n1	i	i	?	i	i	10µM
O=C(COc1ccc([N+](=O)[O-])cc1)N(Cc1ccccc1)Cc1ccccc1	i	32µM	i	i	i	?
COc1cc(C(=O)N(Cc2cc3cc(C)ccc3[nH]c2=O)CC2CCCO2)cc(OC)c1OC (centres undefined)	i	i	i	i	i	i
COc1ccc(CCCc2nnc(SCC(=O)Nc3ccc(C)cc3C)o2)cc1	i	i	i	nt	i	?
CCOC(=O)CCc1c(C)nc2cc(-c3ccc(F)cc3)[nH]n2c1=O	i	25µM	i	?	i	i
O=C(c1cccc(Cl)c1)N1CCN(Cc2c[nH]c3ccccc23)CC1	i	nt	i	i	i	?
CCS(=O)(=O)c1ncc(N(Cc2ccco2)Cc2ccccc2F)c(C(=O)Nc2cccc(Cl)c2)n1	i	i	nt	nt	i	8.9µM
CC(=O)NC(Cc1ccc(Cl)cc1)C(=O)NCC(N)C(=O)c1ccccc1 (centres undefined)	nt	i	nt	nt	nt	nt
CC(C)(CN1CCN(C(c2ccccc2)c2ccccc2)CC1)NS(=O)(=O)c1ccccc1	i	nt	i	-53	i	?
COc1cc(C(=O)NC2CCN(Cc3ccccc3)CC2)cc(Cl)c1OC	i	i	i	-99.0	i	?

Source: PubChem BioAssay
